Compound activity as filed in PubChem BioAssay.
aSyn 5UTR act = Activators via SNCA 5'UTR binding, MLPCN | alpha-synuclein 5'UTR reporter, activators screen | activity score, % (tested at 7.5 µM), hits read low | 300,000 compounds, 7.1% hits | AID 1814, 2009; in the data active means activity score below about -60%
An asterisk follows results filed as active. A selection follows.

SMILES | aSyn 5UTR act
COc1ccc(NC(=S)NNC(=O)c2cccs2)cc1 | -81*
Cc1ccc(Nc2nc(C)c(CCC(C)C)c(=O)[nH]2)cc1 | -94*
Cc1ccc(/C=N/NC(=O)c2ccc3c(c2)OCCO3)s1 | -118*
CS(=O)(=O)c1nc2c(cc1C#N)CCCC2 | -85*
CCCc1nn(C)c(C(=O)Nc2ccc(Cl)cc2)c1Cl | -79*
NC(=O)COc1ccc(-c2noc(COc3ccccc3[N+](=O)[O-])n2)cc1 | -84*
COc1ccc2nc(-n3c(C)ccc3C)sc2c1 | -62*
COC(=O)c1c(-c2ccc(C)cc2)csc1NC(=O)c1c(-c2ccccc2)noc1C | 68
Cc1sc(NC(=O)c2oc3ccccc3c2C)c(C#N)c1C | -107*
CCN(CC)C(=O)C(C)N(C#N)c1nc(Cl)nc(N(C)C)n1 (stereo unspecified) | -122*
C=CCN(C(=O)c1oc2c(Cl)cc(C)cc2c1C)C1CCS(=O)(=O)C1 (stereo unspecified) | -71*
CC(=O)NC1=NC(=O)/C(=C/c2cc(C)n(-c3ccc(NC(C)=O)cc3)c2C)S1 | -80*
CC(C)(C)c1ccc(C(=O)NCCN2CCOCC2)cc1 | -190*
O=C(/C=C/c1ccc2c(c1)OCO2)Nc1nncs1 | -115*
O=C(/C=C/c1ccccc1)OCc1cncs1 | -103*
Cc1ccc(-n2nc3ccc(NC(=O)c4cccc([N+](=O)[O-])c4C)cc3n2)cc1 | -66*
O=C(NN=C1CCCCCC1)c1cccs1 | -75*
Fc1ccc(N/N=C/c2ccncc2)c(F)c1 | -177*
c1ccc(-c2nccc(-c3ccc4c(c3)OCO4)n2)cc1 | -105*
CCOCC(=O)Nc1nc2ccc(OCC)cc2s1 | -73*
CC(=O)c1ccc(Oc2ccc(C(C)=O)cc2)cc1 | -96*
N/C(=N\OC(=O)Nc1ccc(Cl)cc1)c1ncc(C(F)(F)F)cc1Cl | -73*
CCc1ccc(CNc2ccc3c(c2)ncn3C)cc1 | -156*
COC(=O)c1ccc(NS(=O)(=O)NC(=O)c2cn(C)c3ccccc23)cc1 | -84*
Cc1nc(NC(=O)c2ccc(F)cc2)nc2cc3c(cc12)OCO3 | -120*
SMILES | aSyn 5UTR act
O=C(/C=C/c1ccccc1)C1=C(O)C(=O)N(CCO)C1c1ccccc1[N+](=O)[O-] (stereo unspecified) | -62*
CC(c1nccs1)N(C)C(=O)c1cn(Cc2cccc3ccccc23)nn1 (stereo unspecified) | -86*
COc1ccc(-c2nc(-c3ccc(NC(=O)c4ccncc4)cc3)no2)cc1OC | -155*
CS(=O)(=O)N1CCN(c2ccc(NC(=O)c3ccccc3)cc2)CC1 | -123*
Cc1ccc(-c2nnc(NC3CCCC3)s2)cc1 | -143*
O=C(c1ccc(F)cc1)N1CCC(c2ccccc2)C1 (stereo unspecified) | -84*
CC(OC(=O)CNC(=O)c1ccccc1F)C(=O)Nc1nc(-c2ccccc2)cs1 (stereo unspecified) | -104*
O=C(/C(N=Nc1cccc(C(F)(F)F)c1)=C(/O)c1cccs1)C(F)(F)F | -62*
O=C(Nc1nc(=O)c2ccccc2s1)c1ccccc1 | -157*
N/C(=N\OC(=O)c1cccc(Cl)c1)c1ccncc1 | -87*
O=C(Nc1cnc2ccccc2c1)C1COc2ccccc2O1 (stereo unspecified) | -167*
Cc1ccc(/C=N/NC(=O)c2c[nH]c3ccccc23)s1 | -113*
COc1ccc(NC(=O)Cc2ccccc2)cc1 | -101*
CCCCN=C1NN=C(c2cc3ccccc3o2)CS1 | -106*
Clc1ccc(-n2ncc3c(NCc4ccccn4)ncnc32)cc1 | -123*
Cc1ccc2oc(-c3ccc(NC(=O)c4cccnc4)cc3)nc2c1 | -162*
Clc1ccc(CSc2nncn2-c2ccc3c(c2)OCCO3)cc1 | 66
Clc1ccc(-n2ncc3c(NCCCn4ccnc4)ncnc32)cc1 | -111*
CCCn1nnc(NC(=O)c2cccc(Cl)c2)n1 | -64*
c1ccc(Nc2cccc(Nc3ccccc3)c2)cc1 | -86*
O=[N+]([O-])c1cc(-c2nc(-c3ccncc3)no2)cc([N+](=O)[O-])c1 | -118*
Cc1cccc(NC(=O)CCOc2ccccc2)c1 | -74*
O=C(Nc1nc(-c2ccccc2)cs1)c1ccc(Br)o1 | -79*
Brc1ccccc1-c1nnc(SCc2nc3ccccc3s2)o1 | -244*
CC(=O)c1ccc(NCCC(=O)c2ccccc2)cc1 | -82*
SMILES | aSyn 5UTR act
CCCCCCSc1ccc(-c2nc3ccccn3c2NCCCC)cc1 | -113*
COc1cc(Cl)cc(/C=C/c2ccc3ccccc3n2)c1OC(C)=O | -127*
CCOC(=O)c1cnn(-c2ccc(C(F)(F)F)cn2)c1N | -277*
Cc1cc(C(=O)Nc2nnc(C3CCCCC3)s2)cs1 | -136*
COCc1ccc(C(=O)N(C)CC2CCCN(CCc3ccc(OC)cc3)C2)o1 (stereo unspecified) | -123*
COc1ccccc1C(=O)N1CCN(c2cccc(Cl)c2)CC1 | 64
COc1cc(NC(=O)Cn2ncc(Cl)c(Cl)c2=O)c(C)cc1[N+](=O)[O-] | 121
Clc1cccc(Oc2cnc3ccccc3n2)c1 | -66*
COc1ccc(C(=O)N=c2sccn2C)cc1 | -114*
COc1ccc(C2=C(C=O)Cc3ccccc3O2)cc1 | 98
Cc1nnc(NCCc2ccccc2)c2ccccc12 | -86*
Cc1ccc(C(=O)NC2CCc3ccccc3C2=O)cc1 (stereo unspecified) | -169*
COc1cc(/C=N/NC(=O)c2cccc([N+](=O)[O-])c2)ccc1OCc1ccccc1 | -135*
Cc1nc(NC(=O)c2ccccc2)sc1-c1csc(Nc2ccc(F)cc2)n1 | -94*
O=C(Nc1ccccc1C(F)(F)F)c1ccc2nccnc2c1 | -89*
C[n+]1cn(/N=C/c2ccccc2)c2ccccc21 | -87*
c1ccc(C2CSc3ccccc3N2)cc1 (stereo unspecified) | -196*
COc1ccc2oc(C(=O)C3CC3)c(N)c2c1 | -133*
Cn1cccc1/C=N/NC(=O)c1sc2ccccc2c1Cl | -80*
CCNC(=S)/N=C(\N)Nc1nc(C)c2cc(C)ccc2n1 | -207*
C/C(=N/NC(=O)c1ccco1)c1ccc(NC(=O)c2ccc(F)cc2)cc1 | -109*
Cc1[nH]cnc1C(=O)N/N=C/c1c(Cl)cccc1Cl | -73*
CCN(CC)c1ccc(Nc2nc(-c3cccnc3)cs2)cc1 | -210*
COc1cc(C2c3cc4c(cc3C(OC3OC5COC(c6cccs6)OC5C(O)C3O)C3COC(=O)C23)OCO4)cc(OC)c1O (stereo unspecified) | 82
O=C1/C(=C\c2cccs2)Sc2ccc3ccccc3c21 | -165*
SMILES | aSyn 5UTR act
Cn1c(=O)c(C(=O)Nc2ccccc2S(N)(=O)=O)c(O)c2ccccc21 | -64*
COc1ccccc1NC(=O)c1ccc2nsnc2c1 | -112*
N/C(=N\OC(=O)/C=C/c1ccccc1)c1ccccc1 | -243*
O=c1oc(Nc2cccc(Cl)c2)nc2ccccc12 | -85*
Cc1cccc(C(=O)Nc2ccc(C(=O)/C=C/c3ccncc3)cc2)c1 | -160*
Cc1nc(NC(=O)c2csc3ccccc23)sc1C | -141*
Cc1ccc(-n2nc3ccc(NC(=O)C(C)C)cc3n2)cc1 | -137*
CN(C)CCC(=O)C(Cc1ccccc1)c1ccccc1 (stereo unspecified) | 99
O=C(NC1CCCCC1)N1CCc2ccccc2C1 | -85*
CSc1nc(N)nc(SCC(=O)Nc2cccc(F)c2)c1C#N | -73*
Cc1ccc(C)c(NC(=S)NNC(=O)c2sccc2C)c1 | -69*
CCN/N=C(\Cc1nc2ccccc2[nH]1)c1ccccc1 | -138*
Cc1ccnc(NC(=O)Nc2ccc3c(c2)N(C)C(=O)CS3)c1 | -97*
CCOC(=O)c1c(C)oc2c1c1c(c3ccccc32)OCN(CCCC(=O)O)C1 | -108*
COc1ccc2oc(=O)c(C(=O)Nc3ccccc3C)cc2c1 | -199*
